According to PubChem BioAssay AID720540 (National Center for Advancing Translational Sciences (NCATS), 2013):
The campaign covered roughly 1,300 compounds. About 460 (35%) were called active. Roughly 39% stayed inconclusive and do not appear here. This is one part of the list. A number with no mark means an inactive call. The call rests on the fitted dose curve; in most records, active means well fitted inhibition curve with a large enough effect; inconclusive means small, poorly fitted or top-dose-only effect; inactive means flat fitted curve, though single readings scatter.

Biological target: Protein phosphatase EYA2 (Homo sapiens) (UniProt O00167)
Sequence (O00167 whole entry, looked up): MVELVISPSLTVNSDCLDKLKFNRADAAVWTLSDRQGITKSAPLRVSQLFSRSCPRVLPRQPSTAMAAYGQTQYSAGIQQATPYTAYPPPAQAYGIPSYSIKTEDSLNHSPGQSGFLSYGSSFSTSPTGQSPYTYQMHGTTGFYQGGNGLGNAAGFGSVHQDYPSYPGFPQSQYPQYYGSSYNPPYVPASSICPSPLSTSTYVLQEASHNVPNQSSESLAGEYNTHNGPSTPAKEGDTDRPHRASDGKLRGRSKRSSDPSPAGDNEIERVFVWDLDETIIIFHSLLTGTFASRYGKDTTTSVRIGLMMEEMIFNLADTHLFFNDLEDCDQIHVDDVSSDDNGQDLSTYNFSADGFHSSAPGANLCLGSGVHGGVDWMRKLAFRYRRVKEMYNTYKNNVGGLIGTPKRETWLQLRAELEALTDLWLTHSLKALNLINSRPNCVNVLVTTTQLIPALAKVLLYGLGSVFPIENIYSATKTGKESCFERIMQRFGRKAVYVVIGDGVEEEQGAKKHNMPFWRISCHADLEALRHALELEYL
Assay: qHTS for Inhibitors of the Phosphatase Activity of Eya2: Confirmatory Assay for Cherry-picked Compounds; further: nearly all actives have a fitted effect of over 65% in size;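 on activity change, negative = inhibition: 0% = DMSO wells and -100% = EGTA control giving full inhibition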
Conditions: purified EYA2 phosphatase activity, qHTS confirmation; series mostly up to 46.1 µM; activity change, negative = inhibition: at the top concentration
Procedure, shortened: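 Eya2 (0.2 uM working solution) preincubated 10 min at room temperature with compound in pH 7.5 HEPES buffer with MgCl2, BSA, DTT. OMFP added (50 uM working solution), 10 min more; fluorescence 485/525 nm, normalized to EGTA and DMSO.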
Potency means the concentration at half of the fitted maximal effect.

Structure (SMILES)	activity change, negative = inhibition [%]	Potency
COc1ccc(CNC(=O)C2CCN(S(=O)(=O)c3ccc4nc5c(c(C(=O)O)c4c3)CCCC5)CC2)cc1		15.1 µM (active)
CC1CCN(C2=C(NS(=O)(=O)c3ccc(Br)cc3)C(=O)c3ccccc3C2=O)CC1		3.79 µM (active)
CCn1nc(C(=O)Nc2nc(-c3ccccn3)cs2)c2ccccc2c1=O		4.26 µM (active)
COCc1cc(O)c(O)c(O)c1-c1c(COC)cc(O)c(O)c1O	-12.3	
O=C(C[n+]1ccccc1)c1ccc(O)c(O)c1	-16.6	
O=C(O)c1c(C(=O)N2N=C3/C(=C/c4ccccc4)CCCC3C2c2ccccc2)cccc1[N+](=O)[O-] (stereo not drawn)	-12.9	
COc1cc(NC(=O)c2ccccc2Cl)ccc1NC(=O)c1cccs1	-14.2	
Cc1ccc(NC(=O)CN2C(=O)S/C(=C\c3cc(Cl)c(OCC(=O)O)c(Cl)c3)C2=O)cc1		19 µM (active)
O=S(=O)(c1ccc(Cl)cc1)N1CCOCC1	0.87	
O=C(O)c1cccc(N2C(=O)c3cccc(Oc4ccc(Cl)cc4)c3C2=O)c1	-12	
Cn1nnnc1SCC(=O)Nc1ccc2c(c1)OCO2	-11	
Cn1c(=O)c2[nH]c(COc3ccccc3)nc2n(C)c1=O	-12.9	
O=C1C(NS(=O)(=O)c2cccs2)=C(N2CCN(Cc3ccccc3)CC2)C(=O)c2ccccc21		13.5 µM (active)
Cc1cnc2c(C)ccc(C)c2c1/C=C/c1ccc(N(C)C)cc1		6.01 µM (active)
COc1ccccc1NC(=O)c1ccc(NC(=O)Cc2n[nH]c(=O)c3ccccc23)cc1	-15.9	
O=C(NC1=C(Nc2ccc(F)cc2)C(=O)c2ccccc2C1=O)c1ccc(Cl)cc1	-23.3	
O=C(CSc1nnc2c3ccccc3c3ccccc3c2n1)Nc1ccccc1F		7.57 µM (active)
O=C(Oc1ccc(C(=S)N2CCOCC2)cc1)c1ccc(F)cc1		7.57 µM (active)
CCOc1ccc(NC(=O)COc2ccc3c(c2)CCC3)cc1OC	-12.8	
O=C(O)c1cc(N2N=C(C(F)(F)F)/C(=C/C=C/c3ccco3)C2=O)ccc1Cl		1.51 µM (active)
CC1=NN(c2ccccc2)C(=O)/C1=C\C=C1/N(C)c2ccccc2C1(C)C		7.57 µM (active)
Cc1ccc(NC(=O)c2cc3c(CO)cnc(C)c3oc2=Nc2cccc(C(N)=O)c2)cc1	-28.9	
O=C(c1ccc2c(=O)n3c(nc2c1)CCCCC3)N1CCN(c2cccc(Cl)c2)CC1		16.9 µM (active)
CC(C)c1cccc(-c2ccc3c(c2)S(=O)(=O)c2cccc(C(=O)O)c2C3=O)c1		21.3 µM (active)

Structure (SMILES)	activity change, negative = inhibition [%]	Potency
Cc1nc(COC(=O)c2c(C)nn(-c3ccccc3)c2C)cs1	-8.52	
CCCCC(Sc1ccc2nnc(-c3ccccn3)n2n1)C(=O)O (stereo not drawn)		16.9 µM (active)
Nc1nccnc1C(=O)OCC(=O)Nc1ccc2[nH]c(=O)[nH]c2c1		13.5 µM (active)
CCC(=O)NC(c1ccc(OC)c(OC)c1)c1cc(Cl)c2cccnc2c1O (stereo not drawn)		1.69 µM (active)
COc1ccccc1C(CCNCc1ccc(N(C)C)cc1)c1ccc(OC(C)C)cc1 (stereo not drawn)		6.01 µM (active)
O=C(O)c1c2c(nc3ccc(S(=O)(=O)N4CCC(C(=O)NC5CCCC5)CC4)cc13)CCCCC2	-12.6	
CN(C)C(CNC(=O)c1ccc2c(c1)S(=O)(=O)c1ccccc1C2=O)c1ccco1 (stereo not drawn)	-29.2	
O=C(O)c1c(Br)c(Br)c(Br)c(Br)c1C1c2ccc(O)cc2Oc2cc(O)ccc21		1.35 µM (active)
c1ccc(CSc2ccc3nnc(-c4ccccn4)n3n2)cc1		19 µM (active)
NC(=O)[C@@H]1CC2(CC(c3cccc(NC(=O)COc4ccc(Cl)cc4)c3)=NO2)CN1C(=O)COc1ccc(Cl)cc1 (stereo partly drawn)	-21.3	
CC(Oc1ccc(F)cc1)C(=O)Nc1cc(S(=O)(=O)N2CCCCC2)ccc1N1CCN(C)CC1 (stereo not drawn)	-25.7	
CC(=O)Nc1ccc(S(=O)(=O)Nc2ccc(N3CCCCC3)cc2)cc1		8.49 µM (active)
CC(C)CCNC(=O)c1onc(CSc2ccncc2)c1C(=O)NCCC(C)C	-9.87	
CCN(Cc1cccc(S(=O)(=O)O)c1)c1ccc(C(=C2C=CC(=[N+](CC)Cc3cccc(S(=O)(=O)O)c3)C=C2)c2ccccc2S(=O)(=O)[O-])cc1		9.53 µM (active)
Cc1ccc(NC(=O)COc2ccc(S(=O)(=O)N3CCOCC3)cc2)cc1	-10.9	
CC(=O)Nc1ccc(S(=O)(=O)Nc2cccc3cccnc23)cc1		4.78 µM (active)
CCc1nc2ccc(C(=O)NCCCN(C)C)cn2c1N(C)Cc1ccc(OC)cc1	-5.22	
COc1cccc(OC)c1C(=O)OCC(=O)NCC1CCCCC1	-9.42	
Nc1nc2c(c(=O)[nH]1)C(c1cccc3ccccc13)C1=C(N2)c2ccccc2C1=O (stereo not drawn)		7.57 µM (active)
CC(=O)Nc1ccc(S(=O)(=O)O)c2cc(S(=O)(=O)O)c(N=Nc3ccc(N=Nc4ccc(S(=O)(=O)O)cc4)c4ccc(S(=O)(=O)O)cc34)c(O)c12		1.51 µM (active)
COC(=O)c1ccc(CSc2ccc3nnc(-c4ccccn4)n3n2)o1		16.9 µM (active)
O=S(=O)(Nc1nnc(-c2ccccc2)s1)c1ccc(Cl)cc1		15.1 µM (active)
Cn1c(=O)cc2c3c(c(N4CCCCC4)ccc31)C(=O)c1ccccc1-2		3.38 µM (active)
COc1ccc(S(=O)(=O)c2c(O)c3ccc(C(=O)Nc4cccc(F)c4)cc3[nH]c2=O)cc1		0.338 µM (active)

Structure (SMILES)	activity change, negative = inhibition [%]	Potency
CC(=O)c1ccc(NS(=O)(=O)c2cccc(C(=O)Nc3ccccc3C(=O)O)c2)cc1		15.1 µM (active)
COc1ccc(CCNC(=O)C(=O)NCc2cccs2)cc1OC	-9.57	
CCCC(=O)NC(c1ccc(OC)c(OC)c1)c1cc(Cl)c2cccnc2c1O (stereo not drawn)		2.69 µM (active)
O=S(=O)(Nc1cccc(-c2cn3cccnc3n2)c1)c1ccc(F)cc1		13.5 µM (active)
CC1(C)CC(=O)C(C2C3=C(CC(C)(C)CC3=O)Oc3c(Br)cc(Br)cc32)=C(O)C1 (stereo not drawn)		3.79 µM (active)
CCCCC(=O)NC(c1cccc([N+](=O)[O-])c1)c1ccc2cccnc2c1O (stereo not drawn)		4.26 µM (active)
CCC(=O)Nc1ccc(-c2nnc(SCc3ccccc3)n2C)cc1	-7.17	
COc1ccc(-n2nc(C)cc2Nc2ccccc2C(=O)O)cc1		6.01 µM (active)
CN(C)c1ccc(N=Nc2ccnc3ccccc23)cc1		3.38 µM (active)
Cc1cc(C)c(C#N)c(Sc2nnnn2-c2ccccc2)n1	-3.69	
CCOC(=O)c1c(C)oc2c1c(C=NCc1ccccn1)c(O)c1ccccc12		15.1 µM (active)
C[C@](N)(Cc1ccc(O)c(O)c1)C(=O)O	-6	
CCN(CC)c1ccc(/C=C2\C=Cc3ccccc32)cc1		6.75 µM (active)
Cc1ccc(-c2csc(NC(=O)c3ccccc3F)c2C(=O)O)cc1		7.57 µM (active)
C=C(C)COc1ccc(-c2nc(N)nc(C)c2-c2ccc(OC)cc2)c(O)c1		7.57 µM (active)
O=C(O)c1ccc(CSc2nc3ccccc3c(=O)n2-c2ccccc2)cc1	-26.9	
Cc1ccc(NC(=O)CSc2cccc3cccnc23)c(C)c1		5.36 µM (active)
O=C(Nc1nncs1)c1cc(-c2ccco2)nc2ccccc12		19 µM (active)
Cc1cccc(C)c1Nc1c(-c2ccccn2)nc2ccccn12		7.57 µM (active)
CC(C(=O)O)N1C(=O)/C(=C/C=C/c2ccco2)SC1=S (stereo not drawn)		3.79 µM (active)
CC1=C(/C=C/C(C)=C/C=C/C(C)=C/C(=O)Nc2ccc(O)cc2)C(C)(C)CCC1	-26	
O=C(Nc1cc(S(=O)(=O)N2CCOCC2)ccc1Cl)c1cc(=O)c2ccccc2o1	-22.8	
O=C(CSc1nc(-c2ccccc2)nc2c1Cc1ccccc1O2)Nc1ccc(C(=O)O)cc1		7.57 µM (active)
Cn1nc([N+](=O)[O-])nc1Sc1cccc2cccnc12		1.9 µM (active)

Structure (SMILES)	activity change, negative = inhibition [%]	Potency
CCOC(=O)C1CCCN(C2=C(NS(=O)(=O)c3ccc(Br)cc3)C(=O)c3ccccc3C2=O)C1 (stereo not drawn)		9.53 µM (active)
O=[N+]([O-])c1ccccc1Nc1nc(-c2cccnc2)cs1		15.1 µM (active)
COc1ccc(CCNc2nc(-c3ccccn3)cs2)cc1OC		7.57 µM (active)
COc1cc2c(cc1OC)-c1cc(Nc3ccccc3)nc(=O)n1CC2		6.75 µM (active)
Cc1cc(C(=O)COC(=O)c2cccnc2Cl)c(C)n1-c1c(C)n(C)n(-c2ccccc2)c1=O	-6.15	
CNC(=O)c1ccc(Nc2nnc(-c3ccc(C(N)=O)cc3)c3ccccc23)cc1		4.78 µM (active)
COc1ccc(-c2nnc(NC(=O)c3ccc(S(=O)(=O)N(C)CC4CCCO4)cc3)o2)c(OC)c1 (stereo not drawn)		21.3 µM (active)
CSc1cccc(NC(=O)CCCOc2cc(=O)n(C)c3ccccc23)c1	-27.4	
CC1Cc2ccccc2N1NC(=O)c1ccc(Cl)c(S(N)(=O)=O)c1 (stereo not drawn)	-5.79	
COc1ccc(C(=O)CC(=O)Nc2ccc([N+](=O)[O-])cc2)cc1	-14.9	
N#Cc1c(N)n(-c2cccc(C(=O)O)c2)c2nc3ccccc3nc12		16.9 µM (active)
CCCCC1=CC2=C(c3ccco3)C(=O)C(C)(OC(=O)c3ccc(OC)cc3)C(=O)C2=CN1CCc1ccccn1 (stereo not drawn)	-29.5	
COc1ccc(NC(=O)COc2cccc3c2CCN(C)C3=O)c(OC)c1		12 µM (active)
Cc1cc(/C=C2\C=Cc3ccccc32)ccc1N(C)C		7.57 µM (active)
O=c1c(O)cccc2cc(O)c(O)c(O)c12		8.49 µM (active)
COc1ccc(C(=O)Nc2nnc(-c3ccccc3)o2)cc1OC		19 µM (active)
Cn1c2ccccc2c2nnc(SCC(=O)Nc3cccc(O)c3)nc21		13.5 µM (active)
COc1ccc(N2CCN(C(c3cccs3)C(C)NC(=O)c3ccc4c(c3)OCO4)CC2)cc1 (stereo not drawn)	1.89	
COc1ccc(S(=O)(=O)N2CCC3CC2c2cc(N4CCOCC4)ccc23)cc1 (stereo not drawn)	17.1	
C1=Cc2ccccc2/C1=C\c1cc2c3c(c1)CCCN3CCC2		7.57 µM (active)
NNC(=O)c1nc[nH]c1C(=O)Nc1ccccn1		8.49 µM (active)
